The campaign covered roughly 330,000 compounds. About 10,000 (3%) were called active. The full list was thinned out, with actives kept by preference. Values without a mark were called inactive.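 How the source made its calls: active means inhibition of at least 50% at 8 µM in the primary screen; inactive means the rest.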

The target of this test is Protein Mdm4 (Homo sapiens) + E3 ubiquitin-protein ligase Mdm2 (Homo sapiens) (UniProt O15151+Q00987). Nature of the test: disruptors of Mdm2/MdmX RING complex – cell-based, luminescence, split luciferase, SaOS-2, uHTS, primary screen (AID 485346). The note with it: SaOS-2 split-luciferase Mdm2/MdmX complementation, at 8 µM, hits give high values.
Protein Mdm4 (Homo sapiens) + E3 ubiquitin-protein ligase Mdm2 (Homo sapiens), sequence (O15151 whole entry, looked up): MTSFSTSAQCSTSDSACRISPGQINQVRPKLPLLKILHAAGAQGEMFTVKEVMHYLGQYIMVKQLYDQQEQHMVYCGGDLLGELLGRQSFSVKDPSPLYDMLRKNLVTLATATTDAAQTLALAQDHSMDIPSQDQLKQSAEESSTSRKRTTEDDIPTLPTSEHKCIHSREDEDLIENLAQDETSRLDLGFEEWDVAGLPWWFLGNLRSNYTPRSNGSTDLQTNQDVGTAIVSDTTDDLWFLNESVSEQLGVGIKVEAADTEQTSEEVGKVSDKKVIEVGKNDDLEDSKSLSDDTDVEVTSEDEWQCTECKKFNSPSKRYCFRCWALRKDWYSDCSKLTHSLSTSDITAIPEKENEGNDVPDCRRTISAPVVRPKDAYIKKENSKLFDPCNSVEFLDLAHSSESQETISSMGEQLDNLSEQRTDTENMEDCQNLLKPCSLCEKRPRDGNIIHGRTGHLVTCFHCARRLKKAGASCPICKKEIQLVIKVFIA
Protein Mdm4 (Homo sapiens) + E3 ubiquitin-protein ligase Mdm2 (Homo sapiens), sequence (Q00987 whole entry, looked up): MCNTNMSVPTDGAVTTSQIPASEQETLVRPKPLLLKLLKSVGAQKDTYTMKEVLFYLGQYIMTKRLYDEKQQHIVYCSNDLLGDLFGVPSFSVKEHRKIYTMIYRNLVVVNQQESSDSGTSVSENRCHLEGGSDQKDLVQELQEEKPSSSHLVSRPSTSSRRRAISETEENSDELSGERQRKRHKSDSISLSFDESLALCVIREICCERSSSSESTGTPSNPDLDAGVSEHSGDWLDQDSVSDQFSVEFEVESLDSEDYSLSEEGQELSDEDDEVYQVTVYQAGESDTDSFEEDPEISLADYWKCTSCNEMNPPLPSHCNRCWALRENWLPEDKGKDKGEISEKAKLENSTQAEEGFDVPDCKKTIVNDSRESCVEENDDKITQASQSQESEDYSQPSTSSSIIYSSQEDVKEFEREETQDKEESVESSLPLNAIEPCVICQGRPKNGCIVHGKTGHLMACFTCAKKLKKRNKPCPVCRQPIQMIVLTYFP
For `CCC(=O)c1ccc(OCC(=O)N2CCN(CC(=O)Nc3ccc(C)cc3)CC2)cc1`, the inhibition is 30%. The value for `C[C@]12CC[C@H](O)C[C@H]1CC[C@@H]1C2CC[C@]2(C)[C@@H](C3=CC(=O)OC3)[C@@H](O)C[C@]12O` (some centres not stated) was 45.4%; that for `COc1ccc2[nH]c3c(c2c1)CCN[C@H]3C` was 9.11%; that for `CC(Cc1ccccc1)NCCC(c1ccccc1)c1ccccc1` (configuration not stated) was 63% (active).

Turning to `CC(=O)NC(=O)NC(C)Cc1ccccc1` (configuration not stated), the inhibition is 15.7%. `O=C1NC(=O)N(Cc2ccco2)C(=O)/C1=C\c1ccc(-c2ccc(F)cc2)o1`: the inhibition is -9.82%. The value for `CCOP(=O)(OCC)C(NC(=O)c1ccc(C)cc1)C(Cl)(Cl)Cl` (configuration not stated) was -8.99%. As for `Cc1ccc(-c2cc(C(=O)N3CCC4(CC3)OCCO4)no2)cc1`, the inhibition was -32.3%. Next, `CCCCCCCCCCCCn1ccc(=N)cc1`: 97.2% (active); `CC[N+]1(C)CCCC(OC(=O)C(O)(c2ccccc2)c2ccccc2)C1` (configuration not stated): 12.9%; `CCOP(=O)(OCC)C(NC(=O)c1ccc(OC)cc1)C(Cl)(Cl)Cl` (configuration not stated): 16.4%. `COC(=O)C1=C(c2ccccc2OCc2ccccc2)C[C@@H]2CC[C@H]1N2C(=O)NCc1ccc(OC)cc1`: the inhibition was 12.6%. As for `O=C(O)COc1ccccc1/C=C1\C(=O)NC(=O)N(CCC2=CCCCC2)C1=O`, the inhibition is 2.61%. Next, `CN(C)CCN(CC1CCCN(Cc2ccccc2F)C1)C(=O)Cc1ccc(F)c(F)c1` (configuration not stated): 15.4%; `O=C1NC(=O)N(CCc2ccc(F)cc2)C(=O)/C1=C/C=C/c1ccccc1`: 99.4% (active). Regarding `COC(=O)C1=C(c2ccc(F)cc2OCc2ccccc2)C[C@@H]2CC[C@H]1N2C(=O)NCc1ccc(Cl)cc1`, the inhibition is 55.7% (active). Take `O=C1NC(=O)C(C/C=C/c2ccccc2)C(=O)N1`: the inhibition is -4.93%.

With `COC(=O)[C@@H]1C(OC(=O)c2ccccc2)CC2CCC1N2C` (some centres not stated), the inhibition was 5.75%.

Regarding `O=c1c2ccccc2nc(/C=C/c2ccco2)n1-c1ccccc1O`, the inhibition is -1.65%. Take `Cc1cc(N2C(=O)C3CCCN3C2c2ccc(Cl)c(Cl)c2)no1` (configuration not stated): the inhibition is -4.12%. Turning to `CNCC(O)c1cc(F)c(OCc2ccccc2)c(OCc2ccccc2)c1F` (configuration not stated), the inhibition was 86.6% (active).

For the molecule `CC(Cc1ccccc1)NC=O` (configuration not stated), the inhibition is 12.4%. Regarding `COC(=O)C1=C(c2ccc(F)cc2OCc2ccccc2)C[C@@H]2CC[C@H]1N2C(=O)NCc1ccc2[nH]ccc2c1`, the inhibition was 52.5% (active). Next, `CC1(C)Cc2c(C#N)c(N3CCNCC3)nc(-c3ccco3)c2CS1`: 62% (active). With `COC(=O)C1=C(c2ccc(F)cc2OCc2ccccc2)C[C@@H]2CC[C@H]1N2C(=O)NCc1ccc(C(C)(C)C)cc1`, the inhibition is 48.4%.

On to `Cc1cccc(-n2c(O)c(C=NC34CN5CN(CN(C5)C3)C4)c(=O)[nH]c2=O)c1`, for which the inhibition was -8.36%.

Turning to `COc1cc(-n2c(=S)[nH]c3ccc(C)cc3c2=O)c(Cl)cc1Cl`, the inhibition is 40.1%. On to `CN(C)c1nc(N(C)C)nc(N(C#N)CCCl)n1`, for which the inhibition was 28.9%. The value for `CC(=C1C(=O)c2ccccc2C1=O)N1CCN(CCN=Cc2c(O)n(C)c(=O)n(C)c2=O)CC1` was -1.58%. `CCCCn1c(=O)c(C(=O)Nc2ccccc2Cl)c(O)c2ccccc21`: the inhibition was 37.6%.

With `COC(=O)C1=C(c2cccc(OCc3ccccc3)c2)C[C@@H]2CC[C@H]1N2C(=O)NNCc1ccccc1`, the inhibition is 29.6%.

For the molecule `COC1=CC=C2[C@H]3Cc4ccc(OC)c5c4[C@@]2(CCN3C)C1O5` (some centres not stated), the inhibition is 11%.

Values taken from PubChem BioAssay AID485346 (Sanford-Burnham Center for Chemical Genomics, 2010).
